# Results published in the supplement of paper PMC8728848.
# This excerpt belongs to a sample that is enriched for the strongest signals.
# Assays:
# Assay in all cases: glycan array binding signal (z-score within array); higher = stronger binding
# Details in all cases: glycan notation: IUPAC condensed, linker removed; mutation: N224Q
# Fuc(a1-2)Gal = molecular target: Fuc(a1-2)Gal
# In short: (§1)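 The Consortium for Functional Glycomics database supplied 3228 glycan arrays, of which those lacking an available protein sequence were dropped. The binding signal, a within-array Z-score, was averaged across arrays of the same protein sequence and across linkers. Negative scores can be read as non-binding.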
# [1] = molecular target: Fuc(a1-2)Gal(b1-3)GlcNAc(b1-3)GalNAc
# In short: as §1
# [2] = molecular target: Fuc(a1-2)Gal(b1-3)[Fuc(a1-4)]GlcNAc(b1-2)Man(a1-3)[Fuc(a1-2)Gal(b1-3)[Fuc(a1-4)]GlcNAc(b1-2)Man(a1-6)]Man(b1-4)GlcNAc(b1-4)[Fuc(a1-6)]GlcNAc(b1-4)[Fuc(a1-6)]GlcNAc
# In short: as §1
# Fuc(a1-2)Gal(b1-4)Glc6S = molecular target: Fuc(a1-2)Gal(b1-4)Glc6S
# In short: as §1
# [3] = molecular target: Fuc(a1-2)Gal(b1-4)GlcNAc(b1-3)Gal(b1-4)GlcNAc(b1-2)Man(a1-3)[Fuc(a1-2)Gal(b1-4)GlcNAc(b1-3)Gal(b1-4)GlcNAc(b1-2)Man(a1-6)]Man(b1-4)GlcNAc(b1-4)GlcNAc
# In short: as §1
# [4] = molecular target: Fuc(a1-2)Gal(b1-4)[Fuc(a1-3)]GlcNAc
# In short: as §1
# [5] = molecular target: Fuc(a1-2)Gal(b1-4)[Fuc(a1-3)]GlcNAc(b1-3)Gal(b1-4)[Fuc(a1-3)]GlcNAc
# In short: as §1
# [6] = molecular target: Fuc(a1-2)Gal(b1-4)[Fuc(a1-3)]GlcNAc(b1-3)Gal(b1-4)[Fuc(a1-3)]GlcNAc(b1-3)Gal(b1-4)[Fuc(a1-3)]GlcNAc
# In short: as §1
# Fuc(a1-2)Gal6S(b1-4)Glc = molecular target: Fuc(a1-2)Gal6S(b1-4)Glc
# In short: as §1
# [7] = molecular target: Fuc(a1-2)[Gal(a1-3)]Gal(b1-4)GlcNAc(b1-2)Man
# In short: as §1
# [8] = molecular target: Fuc(a1-2)[Gal(a1-3)]Gal(b1-4)GlcNAc(b1-2)Man(a1-3)[Fuc(a1-2)[Gal(a1-3)]Gal(b1-4)GlcNAc(b1-2)Man(a1-6)]Man(b1-4)GlcNAc(b1-4)[Fuc(a1-6)]GlcNAc
# In short: as §1
# [9] = molecular target: Fuc(a1-2)[Gal(a1-4)]Gal(b1-4)GlcNAc
# In short: as §1
# [10] = molecular target: Fuc(a1-2)[GalNAc(a1-3)]Gal
# In short: as §1
# [11] = molecular target: Fuc(a1-2)[GalNAc(a1-3)]Gal(b1-4)Glc
# In short: as §1
# [12] = molecular target: Fuc(a1-2)[GalNAc(a1-3)]Gal(b1-4)GlcNAc(b1-3)GalNAc
# In short: as §1
# [13] = molecular target: Fuc(a1-2)[GalNAc(a1-4)]Gal(b1-4)GlcNAc
# In short: as §1
# Fuc(a1-3)GlcNAc = molecular target: Fuc(a1-3)GlcNAc
# In short: as §1
# [14] = molecular target: Fuc(a1-3)[Gal(b1-4)]GlcNAc(b1-2)Man
# In short: as §1
# [15] = molecular target: Fuc(a1-3)[Gal(b1-4)]GlcNAc(b1-3)Gal(b1-4)[Fuc(a1-3)]GlcNAc
# In short: as §1
# [16] = molecular target: Fuc(a1-3)[Gal(b1-4)]GlcNAc(b1-6)[Gal(b1-3)GlcNAc(b1-3)]Gal(b1-4)Glc
# In short: as §1
# [17] = molecular target: Fuc(a1-3)[Gal(b1-4)]GlcNAc6S
# In short: as §1
# Fuc(a1-4)GlcNAc = molecular target: Fuc(a1-4)GlcNAc
# In short: as §1
# Fuc(b1-3)GlcNAc = molecular target: Fuc(b1-3)GlcNAc
# In short: as §1
# [18] = molecular target: Gal(b1-3)GalNAc(a1-3)[Fuc(a1-2)]Gal(b1-4)Glc
# In short: as §1
# [19] = molecular target: Gal(b1-3)GlcNAc(b1-2)[Gal(b1-3)GlcNAc(b1-6)]Man(a1-6)[Gal(b1-3)GlcNAc(b1-2)Man(a1-3)]Man(b1-4)GlcNAc(b1-4)GlcNAc
# In short: as §1
# [20] = molecular target: Gal(b1-3)GlcNAc(b1-6)Gal(b1-4)GlcNAc
# In short: as §1
# Gal(b1-3)GlcNAc6S = molecular target: Gal(b1-3)GlcNAc6S
# In short: as §1
# Gal(b1-4)GlcNAc = molecular target: Gal(b1-4)GlcNAc
# In short: as §1
# [21] = molecular target: Gal(b1-4)GlcNAc(b1-2)Man(a1-3)[Gal(b1-4)GlcNAc(b1-2)Man(a1-6)]Man(b1-4)GlcNAc(b1-4)GlcNAc
# In short: as §1
# [22] = molecular target: Gal(b1-4)GlcNAc(b1-2)Man(a1-3)[Gal(b1-4)GlcNAc(b1-2)Man(a1-6)]Man(b1-4)GlcNAc(b1-4)[Fuc(a1-6)]GlcNAc
# In short: as §1
binder,measurement,setting,value
AAL (Aleuria aurantia) (protein) MPTEFLYTSKIAAISWAATGGRQQRVYFQDLNGKIREAQRGGDNPWTGGSSQNVIGEAKLFSPLAAVTWKSAQGIQIRVYCVNKDNILSEFVYDGSKWITGQLGSVGVKVGSNSKLAALQWGGSESAPPNIRVYYQKSNGSGSSIHEYVWSGKWTAGASFGSTVPGTGIGATAIGPGRLRIYYQATDNKIREHCWDSNSWYVGGFSASASAGVSIAAISWGSTPQIRVYWQKGREELYEAAYGGSWNTPGQIKDASRPTPSLPDTFIAANSSGNIDISVFFQASGVSLQQWQWISGKGWSIGAVVPTGTPAGW,glycan array binding signal (z-score),Fuc(a1-2)Gal,4.67
same,glycan array binding signal (z-score),[1],-0.263
same,glycan array binding signal (z-score),[2],0.006
same,glycan array binding signal (z-score),Fuc(a1-2)Gal(b1-4)Glc6S,2.29
same,glycan array binding signal (z-score),[3],6.34
same,glycan array binding signal (z-score),[4],3.69
same,glycan array binding signal (z-score),[5],3.57
same,glycan array binding signal (z-score),[6],3.95
same,glycan array binding signal (z-score),Fuc(a1-2)Gal6S(b1-4)Glc,3.32
same,glycan array binding signal (z-score),[7],-0.285
same,glycan array binding signal (z-score),[8],-0.153
same,glycan array binding signal (z-score),[9],5.8
same,glycan array binding signal (z-score),[10],0.989
same,glycan array binding signal (z-score),[11],-0.309
same,glycan array binding signal (z-score),[12],-0.32
same,glycan array binding signal (z-score),[13],5.38
same,glycan array binding signal (z-score),Fuc(a1-3)GlcNAc,3.92
same,glycan array binding signal (z-score),[14],-0.29
same,glycan array binding signal (z-score),[15],1.96
same,glycan array binding signal (z-score),[16],0.019
same,glycan array binding signal (z-score),[17],-0.274
same,glycan array binding signal (z-score),Fuc(a1-4)GlcNAc,6.22
same,glycan array binding signal (z-score),Fuc(b1-3)GlcNAc,4.57
same,glycan array binding signal (z-score),[18],-0.303
same,glycan array binding signal (z-score),[19],-0.296
same,glycan array binding signal (z-score),[20],-0.317
same,glycan array binding signal (z-score),Gal(b1-3)GlcNAc6S,-0.309
same,glycan array binding signal (z-score),Gal(b1-4)GlcNAc,-0.324
same,glycan array binding signal (z-score),[21],-0.316
same,glycan array binding signal (z-score),[22],-0.216
